Calls of active or inactive are those of the source. The calls were made as follows: active = hit-call score of the fitted dose curve at least 0.9, where 1 is the maximum; inactive = score below 0.9.
Experiments:
Conditions in all cases: mRNA level, 48 h; actives raise or lower the signal
[1] = read-out: Forkhead box O3 (FOXO3), FOXO3 (gene 2309); assay: LTEA_HepaRG_FOXO3: Life Technologies and Expression Analysis (LTEA) Assay for Forkhead box O3 (FOXO3) using HepaRG (AID 2283459)
Procedure, shortened: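 FOXO3 transcript measured by qRT-PCR (normalized to ACTB, GAPDH, POLR2A) after 48 h exposure of HepaRG cells in serum-free induction medium. Duplicates, eight half-log concentrations up to 100 uM, 0.5% DMSO; gain or loss fitted against DMSO.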

[2] = read-out: ABC Transporter (ABCB1), ABCB1 (gene 5243); assay: LTEA_HepaRG_ABCB1: Life Technologies and Expression Analysis (LTEA) Assay for ABC Transporter (ABCB1) using HepaRG (AID 2283460)
Procedure, shortened: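 ABCB1 transcript level measured by TaqMan qRT-PCR against three housekeeping genes after 48 h chemical exposure of differentiated HepaRG cells. Top concentration 100 uM, half-log steps, eight points, 0.5% DMSO vehicle; bidirectional fit relative to DMSO.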

[3] = read-out: growth arrest and DNA damage 45 (GADD45B), GADD45B (gene 4616); assay: LTEA_HepaRG_GADD45B: Life Technologies and Expression Analysis (LTEA) Assay for growth arrest and DNA damage 45 (GADD45B) using HepaRG (AID 2283461)
Experimental: (§1) LTEA_HepaRG is a cell based, multiplexed-readout assay that uses HepaRG, a human liver cell line, with measurements taken at 48 hours after chemical dosing on a 96-well plate.LTEA_HepaRG_GADD45B is one of 102 assay component(s) measured in the LTEA HepaRG cell culture assay. It is a marker of Cell proliferation, survival, death.Data from the assay component LTEA_HepaRG_GADD45B was analyzed into 1 endpoint. This assay endpoint, LTEA_HepaRG_GADD45B, was analyzed with bidirectional fitting relative to DMSO as the negative control and baseline of activity. Using a type of inducible reporter, measures of mRNA induction for gain or loss-of-signal activity can be used to understand regulation of transcription factor activity. To generalize the intended target to other relatable targets, this assay endpoint is annotated to the mutagenicity response intended target family, where the subfamily is Cell proliferation, survival, death.
A total of 1060 chemcials from the ToxCast library were tested in eight-point concentration-response experiments. […] Fluidigm's 96.96 Dynamic ArrayTM (Fluidigm, Amsterdam, the Netherlands) technology was used for gene expression analyses by quantitative reverse transcription polymerase chain reaction (qRT-PCR, performed by Quintiles/Expression Analysis, Durham, NC)89. […]

[4] = read-out: ABC Transporter (ABCC3), ABCC3 (gene 8714); assay: LTEA_HepaRG_ABCC3: Life Technologies and Expression Analysis (LTEA) Assay for ABC Transporter (ABCC3) using HepaRG (AID 2283462)
Experimental: as §1, with “plate.LTEA_HepaRG_ABCC3” for “plate.LTEA_HepaRG_GADD45B”, “NR mediated transport.Data” for “Cell proliferation, survival, death.Data”, “LTEA_HepaRG_ABCC3” for “LTEA_HepaRG_GADD45B”, “LTEA_HepaRG_ABCC3,” for “LTEA_HepaRG_GADD45B,”, “transporter” for “mutagenicity response”, “ABC transporter.” for “Cell proliferation, survival, death.”
A total of 1060 chemcials from the ToxCast library were tested in eight-point concentration-response experiments. Cell culture and cytotoxicity assays were conducted at Thermo Fisher Scientific's Custom Services facility (Madison, WI). […] Fluidigm's 96.96 Dynamic ArrayTM (Fluidigm, Amsterdam, the Netherlands) technology was used for gene expression analyses by quantitative reverse transcription polymerase chain reaction (qRT-PCR, performed by Quintiles/Expression Analysis, Durham, NC)89. […]

[5] = read-out: ABC Transporter (ABCB11), ABCB11 (gene 8647); assay: LTEA_HepaRG_ABCB11: Life Technologies and Expression Analysis (LTEA) Assay for ABC Transporter (ABCB11) using HepaRG (AID 2283463)
Procedure, shortened: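 ABCB11 transcript levels quantified by TaqMan qRT-PCR against three housekeeping genes after 48 h chemical exposure of HepaRG cultures. Concentrations up to 100 uM in half-log steps, 0.5% DMSO vehicle; both induction and suppression scored.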

[6] = read-out: ABC Transporter (ABCC2), ABCC2 (gene 1244); assay: LTEA_HepaRG_ABCC2: Life Technologies and Expression Analysis (LTEA) Assay for ABC Transporter (ABCC2) using HepaRG (AID 2283464)
Procedure, shortened: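 Differentiated HepaRG cells in serum-free induction medium exposed 48 h to eight half-log concentrations up to 100 uM, 0.5% DMSO, in duplicate. ABCC2 mRNA measured by qRT-PCR (TaqMan, Fluidigm), normalized to ACTB, GAPDH and POLR2A. Fitted in both directions against DMSO.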

[7] = read-out: Broad substrate specificity ATP-binding cassette transporter ABCG2 (Homo sapiens) (UniProt Q9UNQ0); assay: LTEA_HepaRG_ABCG2: Life Technologies and Expression Analysis (LTEA) Assay for ABC Transporter (ABCG2) using HepaRG (AID 2283465)
Procedure, shortened: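 ABCG2 transcript was quantified by TaqMan qRT-PCR against three housekeeping genes in HepaRG cells. Cells were treated in duplicate for 48 h across an 8-point half-log series up to 100 uM, with 0.5% DMSO vehicle. Gain or loss versus DMSO was fit.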

[8] = read-out: ATP-citrate lyase (ACLY), ACLY (gene 47); assay: LTEA_HepaRG_ACLY: Life Technologies and Expression Analysis (LTEA) Assay for ATP-citrate lyase (ACLY) using HepaRG (AID 2283466)
Procedure, shortened: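 ACLY mRNA quantified by qRT-PCR on Fluidigm arrays against three housekeeping genes, after 48 h chemical treatment of HepaRG cells (top concentration 100 uM, half-log steps, 0.5% DMSO vehicle). Up- or down-regulation fitted relative to DMSO.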

[9] = read-out: Peroxisomal acyl-coenzyme A oxidase 1 (ACOX1) gene, ACOX1 (gene 51); assay: LTEA_HepaRG_ACOX1: Life Technologies and Expression Analysis (LTEA) Assay for Peroxisomal acyl-coenzyme A oxidase 1 (ACOX1) gene using HepaRG (AID 2283467)
Procedure, shortened: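 ACOX1 transcript levels were quantified by TaqMan qRT-PCR against three housekeeping genes after 48 h chemical exposure of differentiated human HepaRG cells. Exposure used eight half-log steps topping at 100 uM, 0.5% DMSO vehicle, in duplicate. Bidirectional curve fits were made relative to DMSO.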

[10] = read-out: Alkaline Phosphatase, Placental (ALPP) gene, ALPP (gene 250); assay: LTEA_HepaRG_ALPP: Life Technologies and Expression Analysis (LTEA) Assay for Alkaline Phosphatase, Placental (ALPP) gene using HepaRG (AID 2283468)
Procedure, shortened: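 HepaRG cells plated 48 h, then exposed in duplicate for 48 h in serum-free induction medium to 8-point half-log series from 100 uM in 0.5% DMSO. ALPP mRNA by TaqMan qRT-PCR, normalized to ACTB/GAPDH/POLR2A; bidirectional fit versus DMSO.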

Measured: outcome

Broad substrate specificity ATP-binding cassette transporter ABCG2 (Homo sapiens), sequence (Q9UNQ0 whole entry, looked up): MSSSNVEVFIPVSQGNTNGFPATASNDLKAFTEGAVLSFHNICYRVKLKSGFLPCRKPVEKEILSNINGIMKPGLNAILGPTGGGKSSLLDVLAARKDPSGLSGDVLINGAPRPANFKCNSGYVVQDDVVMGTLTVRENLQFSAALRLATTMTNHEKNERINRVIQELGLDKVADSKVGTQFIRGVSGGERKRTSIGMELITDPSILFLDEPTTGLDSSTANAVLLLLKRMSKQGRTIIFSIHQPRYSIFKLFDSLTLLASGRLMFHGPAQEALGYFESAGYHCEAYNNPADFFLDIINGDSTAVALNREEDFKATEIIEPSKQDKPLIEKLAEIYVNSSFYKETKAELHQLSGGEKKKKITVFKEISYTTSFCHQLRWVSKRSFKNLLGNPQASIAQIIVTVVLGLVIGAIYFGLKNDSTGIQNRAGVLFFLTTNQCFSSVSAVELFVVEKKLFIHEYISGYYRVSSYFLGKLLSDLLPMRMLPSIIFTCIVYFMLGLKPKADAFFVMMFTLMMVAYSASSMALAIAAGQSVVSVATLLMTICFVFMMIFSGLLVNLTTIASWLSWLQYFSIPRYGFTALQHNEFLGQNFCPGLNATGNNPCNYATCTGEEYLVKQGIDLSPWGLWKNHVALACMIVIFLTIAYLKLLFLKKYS

CS(=O)(=O)OCCCCOS(C)(=O)=O
inactive: [1] | [2] | [3] | [4] | [5] | [6] | [7] | [8] | [9] | [10]

Source: PubChem BioAssay (EPA / NIEHS)
